In the supplement of paper PMC7380943:

Each molecule was assayed on CLZ3 (HCA2 human fibroblast dual HR-NHEJ reporter) (assay: NHEJ repair efficiency (GFP+ cells) relative to control (log10 fold); higher = more non-homologous end joining). Conditions: 5 µM; doxycycline 0.5 ug/mL.
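Note: compound given one day ahead of doxycycline, which switches on I-SceI endonuclease to cut the chromosomally integrated reporter and create DSBs.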

SMILES | NHEJ repair efficiency (log10)
COC(=O)[C@H]1O[C@@H](Oc2cc3oc(-c4ccc(O)cc4)cc(=O)c3c(O)c2O)[C@H](O)[C@@H](O)[C@@H]1O [Scutellarin Methyl Ester] | -0.156
CC(C)=CCC[C@](C)(O[C@@H]1O[C@H](CO[C@@H]2O[C@@H](CO)[C@H](O)[C@H]2O)[C@@H](O)[C@H](O)[C@H]1O)[C@H]1CC[C@]2(C)[C@@H]1[C@H](O)C[C@@H]1[C@@]3(C)CC[C@H](O[C@@H]4O[C@H](CO)[C@@H](O)[C@H](O)[C@H]4O[C@@H]4O[C@H](CO)[C@@H](O)[C@H](O)[C@H]4O)C(C)(C)[C@@H]3CC[C@]12C [Ginsenoside Rc] | 0.0541
COC(=O)[C@H](c1ccccc1Cl)N1CCc2sccc2C1 [Clopidogrel bisulfate] | 0.138
O=Cc1ccc(O)c(O)c1 [Protocatechuic aldehyde] | -0.212
O=C(O)c1cc(O)c2c(c1)[C@H]([C@H]1c3cc(CO)cc(O)c3C(=O)c3c(O[C@@H]4O[C@H](CO)[C@@H](O)[C@H](O)[C@H]4O)cccc31)c1cccc(O[C@@H]3O[C@H](CO)[C@@H](O)[C@H](O)[C@H]3O)c1C2=O [Sennoside C] | -0.0248
CC1=C[C@]2(O)O[C@@]3(CC2=C(C)C)[C@@H](C)CC[C@@H]13 [Curcumenol] | 0.129
Oc1cc(O)c2c(c1)O[C@H](c1ccc(O)c(O)c1)[C@H](O)C2 [Epicatechin (EC)] | -0.238
COc1ccc(C2OCC3C(c4cc(OC)c(OC)c(OC)c4)OCC23)cc1OC (centres undefined) [Magnolin] | -0.0599
COc1cc(C2Oc3cc([C@H]4Oc5cc(O)cc(O)c5C(=O)[C@@H]4O)ccc3OC2CO)ccc1O (some centres undefined) [Silybin (Silymarin)] | 0.131
C=C(C)[C@@H]1CC[C@]2(C(=O)O)CC[C@]3(C)[C@H](CC[C@@H]4[C@@]5(C)CC[C@H](O[C@@H]6OC[C@H](O)[C@H](O)[C@H]6O[C@@H]6O[C@@H](C)[C@H](O)[C@@H](O)[C@H]6O)[C@@](C)(CO)[C@@H]5CC[C@]43C)[C@@H]12 [Anemoside A3] | 0.0688
COc1cc(O)c(C(C)=O)cc1S(=O)(=O)O [Sodium Paeonol Sulfonate] | 0.0246
C[C@H](N)C(=O)O [Alanine] | 0.113
O=C1C[C@@H](c2ccc(O)cc2)Oc2cc(O)ccc21 [Liquiritigenin] | 0.037
CC1(C)CC[C@]2(C(=O)O)CC[C@]3(C)C(=CC[C@@H]4[C@@]5(C)CC[C@H](O)C(C)(C)[C@@H]5CC[C@]43C)[C@@H]2C1 [Oleanolic Acid] | 0.0316
CC(CC(=O)C[C@@H](C)[C@H]1CC(=O)[C@@]2(C)C3=C(C(=O)C[C@]12C)[C@@]1(C)CC[C@H](O)C(C)(C)[C@@H]1C[C@@H]3O)C(=O)O (some centres undefined) [Ganoderic Acid B] | 0.0835
CC(C)=CCC[C@](C)(O[C@@H]1O[C@H](CO[C@@H]2O[C@H](CO)[C@@H](O)[C@H](O)[C@H]2O)[C@@H](O)[C@H](O)[C@H]1O)[C@H]1CC[C@]2(C)[C@@H]1[C@H](O)C[C@@H]1[C@@]3(C)CC[C@H](O[C@@H]4O[C@H](CO)[C@@H](O)[C@H](O)[C@H]4O)C(C)(C)[C@@H]3CC[C@]12C [Gypenoside Xvii] | 0.0522
COc1cc(-c2coc3cc4c(c(OC)c3c2=O)OCO4)cc(OC)c1OC [Irisflorentin] | -0.0524
COc1cc([C@H]2OC[C@H]3[C@@H]2CO[C@@H]3c2ccc(O[C@@H]3O[C@H](CO)[C@@H](O)[C@H](O)[C@H]3O)c(OC)c2)ccc1O[C@@H]1O[C@H](CO)[C@@H](O)[C@H](O)[C@H]1O [PinoresinolDiglucoside] | -0.0902
COc1ccc(/C=C/c2cc(O)cc(O[C@@H]3O[C@H](CO)[C@@H](O)[C@H](O)[C@H]3O)c2)cc1 [Desoxyrhaponticin] | 0.161
C/C=C\c1ccc(OC)cc1 [cis-Anethol] | 0.133

SMILES | NHEJ repair efficiency (log10)
COC(=O)C1=CO[C@@H](O[C@@H]2O[C@H](CO)[C@@H](O)[C@H](O)[C@H]2O)[C@H]2[C@@H]1[C@H](O)C[C@]2(C)O [Shanzhiside methylester] | 0.193
C[C@@H]1O[C@@H](OC[C@H]2O[C@@H](OCCc3ccc(O)c(O)c3)[C@H](O)[C@@H](O)[C@@H]2OC(=O)/C=C/c2ccc(O)c(O)c2)[C@H](O)[C@H](O)[C@H]1O [Forsythoside A] | 0.0797
O=C(O)C(O)Cc1ccc(O)c(O)c1 (centres undefined) [Sodium Danshensu] | -0.0204
COc1cc(CNC(=O)CCCCCCC(C)C)ccc1O [Dihydrocapsaicin] | -0.263
NC(=O)c1cccnc1 [Nicotinamide] | 0.139
COc1ccc(-c2cc(=O)c3c(OC)c(OC)c(OC)c(OC)c3o2)cc1 [Tangeretin] | -0.13
COc1cc2ccc(=O)oc2cc1O [Scopoletin] | -0.0239
CCCCC[C@H](O)CC(=O)CCc1ccc(O)c(OC)c1 [6-Gingerol] | -0.0809
CC1(C)O[C@H]2CC(=O)OC[C@]23[C@H]2CC[C@@]4(C)[C@H](c5ccoc5)OC(=O)[C@H]5O[C@]54[C@]2(C)C(=O)C[C@@H]13 [Limonin] | 0.0392
C=C(C(=O)O)[C@@H]1CC[C@@H](C)[C@@H]2CCC(C)=C[C@@H]21 [Artemisinic acid] | 0.0135
C[C@H](CCC(=O)O)[C@H]1CC[C@H]2[C@@H]3CC[C@@H]4C[C@H](O)CC[C@]4(C)[C@H]3C[C@H](O)[C@]12C [Deoxycholic acid] | -0.0363
O=c1oc2c(O)c(O)cc3c(=O)oc4c(O)c(O)cc1c4c23 [Ellagic Acid] | -0.0512
C[C@@H]1CCCCCCCCCCCCC(=O)C1 [Muscone] | 0.1
COc1cc(CCC(C)=O)ccc1O [Zingerone] | 0.275
COC(=O)C1=CO[C@@H](O[C@@H]2O[C@H](CO[C@@H]3O[C@H](CO)[C@@H](O)[C@H](O)[C@H]3O)[C@@H](O)[C@H](O)[C@H]2O)[C@@H]2C(CO)=CC[C@H]12 [Genipin 1-Gentiobioside] | 0.0417
C[C@@H]1O[C@@H](O[C@H]2[C@H](Oc3cc(O)c(C(=O)CCc4ccc(O)cc4)c(O)c3)O[C@H](CO)[C@@H](O)[C@@H]2O)[C@H](O)[C@H](O)[C@H]1O | -0.0363
CCCCCCC[C@H](O)CC(=O)CCc1ccc(O)c(OC)c1 [8-Gingerol] | 0.00172
CC(=O)O[C@@H]1CC[C@@]2(C)[C@@H](CC[C@]3(C)[C@@H]2C(=O)C=C2[C@@H]4[C@@H](C)[C@H](C)CC[C@]4(C)CC[C@]23C)[C@@]1(C)C(=O)O [3-Acetyl-11-Keto-Beta-Boswellic Acid] | -0.179
COc1cc(C[C@@H](CO[C@@H]2O[C@H](CO)[C@@H](O)[C@H](O)[C@H]2O)[C@H](CO[C@@H]2O[C@H](CO)[C@@H](O)[C@H](O)[C@H]2O)Cc2ccc(O)c(OC)c2)ccc1O [Secoisolariciresinol Diglycoside] | 0.00786
